The results in this text go back to PubChem BioAssay (Tox21).

Structures are written as SMILES. Values joined by “and” are separate entries in the source; they are usually repeats but may differ in a detail not shown here. Equal entries are not always repeated. Inconclusive results are not listed. A structure can be active in one record and inactive in another. Active and inactive are the calls of the source. Unless noted, calls come from the whole dose curve; as a rule, active = well fitted curve in the direction sought with a large enough effect in the repeat runs; inconclusive = weak or mixed curves; inactive = no such curve, though single readings can be large; an effect the other way counts as inactive or inconclusive.

The target of assay [1] is Progesterone receptor (Homo sapiens) (UniProt P06401). Nature of the assay: qHTS assay to identify small molecule agonists of the progesterone receptor (PR) signaling pathway (AID 1346784; calls by dose curve; note: nearly all actives have a fitted effect of over 30% in size; note: potency is the fitted concentration of half-maximal effect). A digest of the protocol:
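Agonist qHTS: compounds pinned onto 3,000 PR-UAS-bla HEK 293T cells per well in charcoal-stripped serum medium, 16hr at 37C, then beta-lactamase activity measured by LiveBLAzer FRET fluorescence after 2 hours at room temperature.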

For assay [2] the target is unchanged. The assay is described as follows: qHTS assay to identify small molecule antagonists of the progesterone receptor (PR) signaling pathway (AID 1346795; active = well fitted inhibition curve with a large enough effect in the signal ratio in the repeat runs, not every such curve was filed as active; the % refers to the signal ratio; note: % is set by controls: 0 for no effect and ±100 for the full control effect). An outline of the steps:
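Antagonist mode with agonist R5020 at 1 nM final and 16 hr incubation at 37C. Reporter was beta-lactamase driven by UAS in HEK293T (PR-UAS-bla), 2% charcoal-stripped serum; signal from LiveBLAzer FRET substrate, 2 hr at room temperature.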

Assay [3] in a line: qHTS assay to identify small molecule antagonists of the progesterone receptor (PR) signaling pathway - cell viability counter screen (AID 1346798). Note: series mostly up to about 92 µM; % is set by controls: 0 for no effect and ±100 for the full control effect; nearly all actives have a fitted effect of over 50% in size. A digest of the protocol: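 Cytotoxicity read as CellTiter-Glo luminescence (30 min, room temperature) in the same wells as the beta-lactamase readout. HEK293T PR-UAS-bla cells in charcoal-stripped 2% FBS received compound and R5020, then 16 h at 37C, 5% CO2.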

Assay [4] can be described thus: qHTS assay to identify small molecule agonists of the progesterone receptor (PR) signaling pathway - cell viability counter screen (AID 1346799; calls by dose curve; note: % is set by controls: 0 for no effect and ±100 for the full control effect; nearly all actives have a fitted effect of over 45% in size). An outline of the steps:
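Cytotoxicity measured by CellTiter-Glo luminescence (30 min, RT) in the same wells as the PR beta-lactamase agonist read. Those HEK293T cells had 16 h compound treatment at 37 C in 2% charcoal-stripped FBS medium.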

A short description of assay [5]: qHTS assay to identify small molecule antagonists of the TGF-beta/Smad signaling pathway - cell viability counter screen (AID 1346824). Note: % is set by controls: 0 for no effect and ±100 for the full control effect; nearly all actives have a fitted effect of over 50% in size. A digest of the protocol:
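Cytotoxicity counter-screen run in the same wells as the beta-lactamase Smad reporter read: CellTiter-Glo luminescence after 30 min at room temperature. HEK 293T SBE-bla cells had 5 hr compound exposure at 37 C with TGF-beta1 (0.25 ng/mL stock).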

Assay [6] can be described thus: qHTS assay to identify small molecule agonists of the TGF-beta/Smad signaling pathway - cell viability counter screen (AID 1346829). Note: top concentration of the series differs between compounds; % is set by controls: 0 for no effect and ±100 for the full control effect; nearly all actives have a fitted effect of over 45% in size. A digest of the protocol: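 After overnight seating at 37 C and 5% CO2, reporter cells got compounds for 5 hr and FRET substrate for 2 hr; cell viability then came from CellTiter-Glo luminescence.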
Assay [7] in a line: qHTS assay to identify small molecule agonists of the TGF-beta/Smad signaling pathway (AID 1346859; active = well fitted activation curve with a large enough effect in the signal ratio in the repeat runs, not every such curve was filed as active; the % refers to the signal ratio; note: series mostly up to about 77 µM; % is set by controls: 0 for no effect and ±100 for the full control effect). An outline of the steps:
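Fluorescence (ex 405 nm; em 460 and 530 nm) was read 2 h after LiveBLAzer FRET substrate at RT. The preceding compound treatment of overnight-plated SBE-bla HEK293T cells lasted 5 h at 37 C.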

Assay [8] deals with Thyrotropin-releasing hormone receptor (Homo sapiens) (UniProt P34981). The assay is described as follows: qHTS assay to identify small molecule antagonists of the thyrotropin-releasing hormone receptor (TRHR) signaling pathway (AID 1346877; active = well fitted inhibition curve with a large enough effect in the repeat runs, not every such curve was filed as active; note: series mostly up to about 51 µM; % is set by controls: 0 for no effect and ±100 for the full control effect). An outline of the steps:
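Intracellular calcium fluorescence, read kinetically every second over 3 min, reports TRH-evoked signalling in HEK293 cells carrying TRHR. Test compounds were added 5 min ahead of a 1 nM TRH challenge.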

The target is the same in assay [9]. Nature of the assay: qHTS assay to identify small molecule agonists of the thyrotropin-releasing hormone receptor (TRHR) signaling pathway (AID 1346891; calls by dose curve; note: series mostly up to about 58 µM; % is set by controls: 0 for no effect and ±100 for the full control effect). An outline of the steps: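 Agonist-mode intracellular calcium readout: kinetic fluorescence over 3 min at 1 s intervals after compound addition to TRHR-HEK293 cells (18 h seeded, 2 h dye-loaded at 37 C). Fifteen concentrations, triplicates.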

Assay [10] can be described thus: Human pregnane X receptor (PXR) small molecule agonists, qHTS cell viability counter screen (AID 1346977). Note: % is set by controls: 0 for no effect and ±100 for the full control effect; nearly all actives have a fitted effect of over 50% in size. A digest of the protocol:
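Same-well viability read: CellTiter-Fluor added after 23 hr compound exposure, fluorescence measured 1 hr later. Cells were PXR-Luc HepG2 seeded at 2,000/well in 5% charcoal-stripped FBS medium, rested 5 hr before dosing at 37 C.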

Assay [11] in a line: Caspase-3/7 induction in HepG2 cells by small molecules, qHTS assay (AID 1346978). Note: % is set by controls: 0 for no effect and ±100 for the full control effect; nearly all actives have a fitted effect of over 15% in size. An outline of the steps:
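Caspase-3/7 induction was measured by Caspase-Glo 3/7 luminescence (30 min, room temperature) after a 17 hr compound exposure of wild-type HepG2 cells seeded at 2,000 per well and pre-incubated 5 hr.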

Assay [12] in a line: Caspase-3/7 induction in CHO-K1 cells by small molecules, qHTS cell viability counter screen (AID 1346979). Note: % is set by controls: 0 for no effect and ±100 for the full control effect; nearly all actives have a fitted effect of over 35% in size. A digest of the protocol:
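Cytotoxicity counter screen: CellTiter-Fluor added to compound-treated wild-type CHO-K1 cells at 16 h (37C, 5% CO2), fluorescence measured 1 h later; same wells as caspase-3/7 measurement.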

Assay [13] is described as follows: Caspase-3/7 induction in CHO-K1 cells by small molecules, qHTS assay (AID 1346980). Note: % is set by controls: 0 for no effect and ±100 for the full control effect; nearly all actives have a fitted effect of over 15% in size. A digest of the protocol:
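Luminescent Caspase-Glo 3/7 read (30min, room temperature) quantified apoptosis induction. Cells were wild-type CHO-K1, treated with compound for 17hr at 37 C and 5% CO2.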

The nature of assay [14]: Caspase-3/7 induction in HepG2 cells by small molecules, qHTS cell viability counter screen (AID 1346981). Note: series mostly up to about 92 µM; % is set by controls: 0 for no effect and ±100 for the full control effect; nearly all actives have a fitted effect of over 30% in size. A digest of the protocol: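 HepG2, WT, 2,000 cells/well; 5 hr pre-incubation 37 C/5% CO2; compound pin-transferred from DMSO; 16 hr exposure; CellTiter-Fluor, 1 hr; fluorescence read.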
Assay [15] has as its target Nuclear receptor subfamily 1 group I member 2 (Homo sapiens) (UniProt O75469). Nature of the assay: Human pregnane X receptor (PXR) small molecule agonists, qHTS assay (AID 1346982). Note: % is set by controls: 0 for no effect and ±100 for the full control effect; nearly all actives have a fitted effect of over 35% in size. An outline of the steps: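 Luciferase signal from ONE-Glo (30 min, room temperature) measured activation of hPXR-driven CYP3A4 reporter expression in PXR-Luc HepG2 cells treated with compounds for 24 hr at 37 C.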

Assay [16] deals with Cytochrome P450 2D6 (Homo sapiens) (UniProt P10635). Nature of the assay: Cytochrome P450 Family 2 Subfamily D Member 6 (CYP2D6) small molecule antagonists: luciferase reporter qHTS assay (AID 1671196). Note: nearly all actives have a fitted effect of over 50% in size. Note: potency is the fitted concentration of half-maximal effect. An outline of the steps:
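Read-out is luminescence from luciferin formed by CYP2D6 turnover of a proluciferin substrate, recorded as relative luminescence units. Reactions ran 1 h at room temperature after NADPH regeneration solution was added.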

Assay [17] addresses Cytochrome P450 2C19 (Homo sapiens) (UniProt P33261). The assay is described as follows: Cytochrome P450 Family 2 Subfamily C Member 19 (CYP2C19) small molecule antagonists: luciferase reporter qHTS assay (AID 1671197). Note: potency is the fitted concentration of half-maximal effect; nearly all actives have a fitted effect of over 65% in size. A digest of the protocol:
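Inhibition of CYP2C19 was scored from loss of luminescence in a P450-Glo proluciferin substrate assay, NADPH-started and run 1 h at 37C, with ketoconazole as positive control.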

Nuclear receptor subfamily 1 group I member 2 (Homo sapiens), sequence (O75469 whole entry, looked up): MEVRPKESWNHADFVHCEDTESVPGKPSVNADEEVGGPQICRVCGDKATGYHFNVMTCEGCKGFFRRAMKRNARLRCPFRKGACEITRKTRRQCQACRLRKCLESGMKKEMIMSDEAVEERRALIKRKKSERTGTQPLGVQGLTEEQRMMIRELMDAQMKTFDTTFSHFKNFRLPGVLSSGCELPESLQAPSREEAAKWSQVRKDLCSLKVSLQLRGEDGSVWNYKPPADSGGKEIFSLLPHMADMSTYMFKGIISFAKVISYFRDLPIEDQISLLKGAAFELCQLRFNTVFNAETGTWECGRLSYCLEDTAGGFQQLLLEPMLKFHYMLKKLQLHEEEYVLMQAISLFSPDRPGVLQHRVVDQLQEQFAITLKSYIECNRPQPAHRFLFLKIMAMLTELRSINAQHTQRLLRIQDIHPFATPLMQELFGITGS
Thyrotropin-releasing hormone receptor (Homo sapiens), sequence (P34981 whole entry, looked up): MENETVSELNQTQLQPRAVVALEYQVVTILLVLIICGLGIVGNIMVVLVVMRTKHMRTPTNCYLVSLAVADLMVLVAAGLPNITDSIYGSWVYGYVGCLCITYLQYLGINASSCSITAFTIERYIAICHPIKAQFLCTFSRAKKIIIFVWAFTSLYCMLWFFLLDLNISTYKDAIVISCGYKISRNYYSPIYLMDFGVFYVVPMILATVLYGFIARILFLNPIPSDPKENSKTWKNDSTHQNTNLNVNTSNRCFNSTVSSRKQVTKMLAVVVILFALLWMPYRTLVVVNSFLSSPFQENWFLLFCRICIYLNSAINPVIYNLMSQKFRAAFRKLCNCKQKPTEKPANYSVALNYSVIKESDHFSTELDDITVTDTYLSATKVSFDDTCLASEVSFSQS
Cytochrome P450 2D6 (Homo sapiens), sequence (P10635 whole entry, looked up): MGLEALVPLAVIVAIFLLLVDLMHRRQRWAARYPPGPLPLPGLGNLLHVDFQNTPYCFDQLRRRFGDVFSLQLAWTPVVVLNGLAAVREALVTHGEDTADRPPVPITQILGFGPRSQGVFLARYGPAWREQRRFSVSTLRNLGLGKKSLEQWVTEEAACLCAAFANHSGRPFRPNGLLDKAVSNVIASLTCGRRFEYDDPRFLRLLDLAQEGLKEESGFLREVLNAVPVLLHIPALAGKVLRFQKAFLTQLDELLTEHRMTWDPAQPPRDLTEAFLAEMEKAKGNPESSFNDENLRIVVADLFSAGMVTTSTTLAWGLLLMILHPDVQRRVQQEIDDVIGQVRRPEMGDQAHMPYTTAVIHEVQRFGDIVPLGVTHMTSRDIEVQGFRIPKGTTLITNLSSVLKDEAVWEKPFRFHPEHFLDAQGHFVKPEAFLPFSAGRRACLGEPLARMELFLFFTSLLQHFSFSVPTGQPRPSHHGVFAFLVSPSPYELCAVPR
Progesterone receptor (Homo sapiens), sequence (P06401 whole entry, looked up): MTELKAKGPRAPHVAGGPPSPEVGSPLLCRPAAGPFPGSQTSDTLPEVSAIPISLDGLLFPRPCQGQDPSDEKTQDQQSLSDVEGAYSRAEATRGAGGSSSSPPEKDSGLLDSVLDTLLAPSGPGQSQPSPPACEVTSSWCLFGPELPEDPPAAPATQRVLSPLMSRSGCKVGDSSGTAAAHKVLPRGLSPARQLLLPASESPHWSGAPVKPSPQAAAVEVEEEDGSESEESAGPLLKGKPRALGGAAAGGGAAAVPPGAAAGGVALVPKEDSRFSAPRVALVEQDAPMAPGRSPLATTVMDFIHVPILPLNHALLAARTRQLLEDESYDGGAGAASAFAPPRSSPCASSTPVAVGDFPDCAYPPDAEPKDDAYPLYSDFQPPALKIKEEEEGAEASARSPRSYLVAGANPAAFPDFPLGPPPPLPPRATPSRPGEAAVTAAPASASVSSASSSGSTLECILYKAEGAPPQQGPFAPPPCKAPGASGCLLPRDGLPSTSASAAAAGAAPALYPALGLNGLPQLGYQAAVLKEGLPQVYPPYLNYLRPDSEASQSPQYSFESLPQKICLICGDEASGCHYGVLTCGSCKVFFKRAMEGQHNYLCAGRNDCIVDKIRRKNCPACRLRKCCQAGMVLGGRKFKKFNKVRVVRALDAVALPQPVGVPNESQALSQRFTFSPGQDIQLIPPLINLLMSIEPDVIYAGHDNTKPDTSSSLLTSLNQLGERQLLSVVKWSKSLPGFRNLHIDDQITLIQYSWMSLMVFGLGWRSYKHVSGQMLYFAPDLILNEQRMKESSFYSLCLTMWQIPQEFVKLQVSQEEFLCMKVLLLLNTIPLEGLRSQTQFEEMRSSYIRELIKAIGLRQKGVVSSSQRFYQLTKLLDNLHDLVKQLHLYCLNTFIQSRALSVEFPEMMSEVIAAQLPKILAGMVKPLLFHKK
Cytochrome P450 2C19 (Homo sapiens), sequence (P33261 whole entry, looked up): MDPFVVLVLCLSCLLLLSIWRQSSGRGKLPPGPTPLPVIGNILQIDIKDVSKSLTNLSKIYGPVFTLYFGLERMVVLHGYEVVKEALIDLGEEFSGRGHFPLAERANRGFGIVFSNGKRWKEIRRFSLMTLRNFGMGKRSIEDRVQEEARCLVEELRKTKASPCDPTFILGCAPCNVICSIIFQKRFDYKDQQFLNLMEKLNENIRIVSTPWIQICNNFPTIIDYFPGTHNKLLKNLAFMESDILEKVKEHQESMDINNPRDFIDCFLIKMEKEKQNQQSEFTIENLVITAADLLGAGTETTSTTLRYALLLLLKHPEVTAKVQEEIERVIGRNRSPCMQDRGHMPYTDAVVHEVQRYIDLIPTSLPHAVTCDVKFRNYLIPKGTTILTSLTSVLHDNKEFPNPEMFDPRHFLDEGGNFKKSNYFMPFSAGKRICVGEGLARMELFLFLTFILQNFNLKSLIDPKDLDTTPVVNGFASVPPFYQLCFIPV

Regarding `OCC(CO)(CO)CO`, the Potency result in assay [1], in assay [2], in assay [3], in assay [4], in assay [5] and in assay [6] was “inactive” throughout. In addition, the Potency result in assay [7], in [8], in assay [10], in assay [11], in [12] and in assay [13] was “inactive” each time. Moreover, the Potency result in assay [14], in [15] and in [16] was “inactive” each time. The compound was classed as inactive in assay [9].

With `Cc1ccc(Cl)cc1`, the Potency entry in assay [1], in [2], in assay [3], in assay [4], in [5] and in [6] was “inactive” each time. Further, the Potency entry in assay [7], in assay [8], in [10], in [11], in assay [12] and in [13] was “inactive” in each case. The Potency result in assay [14] and in assay [15] was “inactive” in each case. Further, the call in assay [9] was inactive. Further, in assay [16], the Potency was 33.5 µM (active) and inactive.

On to `O=C(O)C1=NN(c2ccc(S(=O)(=O)O)cc2)C(=O)C1`, for which the Potency result in assay [1], in assay [2], in [3], in [4], in assay [5] and in assay [6] was “inactive” each time. Further, the Potency result in assay [7], in assay [8], in assay [10], in assay [11], in assay [12] and in assay [13] was “inactive” each time. The Potency entry in assay [14], in [15] and in [16] was “inactive” throughout. The outcome in assay [9] was inactive. The Potency in assay [17] was 35.6 µM (active).

With `O=[N+]([O-])c1cc(C(F)(F)F)ccc1Cl`, the Potency entry in [1], in assay [2], in assay [3], in [4], in assay [5] and in [6] was “inactive” throughout. Further, the Potency entry in [7], in [8], in [10], in [11], in [12] and in [13] was “inactive” in each case. For the same compound, the Potency result in assay [14], in assay [15] and in assay [16] was “inactive” in each case. The call in assay [9] was inactive.

With `CC(=O)OC(C)(C)C1CC=C(C)CC1` (stereo not given), the Potency result in [1], in assay [2], in [3], in assay [4], in [5] and in assay [6] was “inactive” each time. Besides, the Potency entry in assay [7], in assay [8], in assay [10], in assay [11], in [12] and in [13] was “inactive” throughout. In addition, the Potency result in assay [14], in assay [15] and in assay [16] was “inactive” throughout. Moreover, the compound was classed as inactive in assay [9].

With `Brc1ccc(Oc2ccc(Br)cc2)cc1`, the Potency entry in assay [1], in [2], in assay [3], in assay [4], in [5] and in assay [6] was “inactive” each time. The Potency result in assay [7], in assay [8], in [10], in [11], in [12] and in assay [13] was “inactive” in each case. Besides, the Potency result in assay [14], in assay [15] and in assay [16] was “inactive” in each case. The result in assay [9] was inactive. The Potency in [17] is 12.6 µM (active) and 5.03 µM (active).

As for `Nc1cccc(C(F)(F)F)c1`, the Potency result in assay [1], in assay [2], in assay [3], in assay [4], in assay [5] and in [6] was “inactive” in each case. In addition, the Potency entry in [7], in assay [8], in assay [10], in [11], in [12] and in assay [13] was “inactive” throughout. Further, the Potency entry in [14], in [15] and in [16] was “inactive” each time. Also, the outcome in [9] was inactive.

In the case of `CCn1cc(C(=O)O)c(=O)c2cc3c(cc21)OCO3`, the Potency in assay [1] was 1.24 µM (active). Moreover, the activation in assay [1] is -1.39% [at 19 µM] (inactive). Moreover, the Potency result in [2], in assay [3], in assay [5], in assay [6], in assay [7] and in [8] was “inactive” throughout. For the same compound, the Potency result in [10], in assay [11], in [13], in assay [14], in assay [15] and in assay [16] was “inactive” in each case. Moreover, the activity change, negative = cytotoxicity in assay [4] was -0.681% [at 19 µM] (inactive). Also, the result in assay [9] was inactive.
